The record followed here is ChEMBL document CHEMBL1961873, “Compounds: GSK PKIS; Assays: Nanosyn kinase panel” (2012).

The target of assay [1] is Tyrosine-protein kinase CSK (Homo sapiens) (UniProt P41240). As to conditions: at 1 µM.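 Also: each value is an averaged inhibition reading.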
For assay [2], the target named is T1, Discoidin domain-containing receptor 2 (Homo sapiens) (UniProt Q16832).
T1 sequence (whole entry): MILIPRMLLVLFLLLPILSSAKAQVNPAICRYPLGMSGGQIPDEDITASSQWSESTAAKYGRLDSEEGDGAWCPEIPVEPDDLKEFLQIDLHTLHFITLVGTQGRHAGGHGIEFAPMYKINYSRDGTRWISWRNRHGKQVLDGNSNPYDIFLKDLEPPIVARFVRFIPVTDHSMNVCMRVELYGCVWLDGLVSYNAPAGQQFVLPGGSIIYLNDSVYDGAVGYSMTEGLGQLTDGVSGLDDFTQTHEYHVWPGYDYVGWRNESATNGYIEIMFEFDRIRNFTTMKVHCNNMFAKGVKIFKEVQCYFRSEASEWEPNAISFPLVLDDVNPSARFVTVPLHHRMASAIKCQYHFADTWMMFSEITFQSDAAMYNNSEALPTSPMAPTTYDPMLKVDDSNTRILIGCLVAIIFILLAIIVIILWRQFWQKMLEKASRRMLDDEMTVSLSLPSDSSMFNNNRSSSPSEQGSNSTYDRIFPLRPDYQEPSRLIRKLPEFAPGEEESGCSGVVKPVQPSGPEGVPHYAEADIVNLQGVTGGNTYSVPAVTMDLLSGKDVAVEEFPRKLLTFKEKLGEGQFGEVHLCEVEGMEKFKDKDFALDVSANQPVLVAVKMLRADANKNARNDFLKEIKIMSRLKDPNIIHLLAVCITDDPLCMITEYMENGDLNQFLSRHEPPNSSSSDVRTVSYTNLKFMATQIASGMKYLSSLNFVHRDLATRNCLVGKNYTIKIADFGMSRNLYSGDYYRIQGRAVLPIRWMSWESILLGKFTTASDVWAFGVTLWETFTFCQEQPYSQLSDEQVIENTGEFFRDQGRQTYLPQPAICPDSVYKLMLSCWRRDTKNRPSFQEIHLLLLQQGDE
As to conditions: at 0.1 µM.

For assay [3], the target named is T1, Discoidin domain-containing receptor 2 (Homo sapiens). As to conditions: at 1 µM.
In assay [4] the target is Epidermal growth factor receptor (Homo sapiens) (UniProt P00533). As to conditions: at 0.1 µM.
For assay [5] the target is unchanged. The conditions noted are these: at 1 µM.
Assay [6] relates to Epidermal growth factor receptor (Homo sapiens), P00533 [L858R]. The conditions noted are these: at 0.1 µM.
Chain of Epidermal growth factor receptor (Homo sapiens), P00533 [L858R] (P00533 whole entry L858R): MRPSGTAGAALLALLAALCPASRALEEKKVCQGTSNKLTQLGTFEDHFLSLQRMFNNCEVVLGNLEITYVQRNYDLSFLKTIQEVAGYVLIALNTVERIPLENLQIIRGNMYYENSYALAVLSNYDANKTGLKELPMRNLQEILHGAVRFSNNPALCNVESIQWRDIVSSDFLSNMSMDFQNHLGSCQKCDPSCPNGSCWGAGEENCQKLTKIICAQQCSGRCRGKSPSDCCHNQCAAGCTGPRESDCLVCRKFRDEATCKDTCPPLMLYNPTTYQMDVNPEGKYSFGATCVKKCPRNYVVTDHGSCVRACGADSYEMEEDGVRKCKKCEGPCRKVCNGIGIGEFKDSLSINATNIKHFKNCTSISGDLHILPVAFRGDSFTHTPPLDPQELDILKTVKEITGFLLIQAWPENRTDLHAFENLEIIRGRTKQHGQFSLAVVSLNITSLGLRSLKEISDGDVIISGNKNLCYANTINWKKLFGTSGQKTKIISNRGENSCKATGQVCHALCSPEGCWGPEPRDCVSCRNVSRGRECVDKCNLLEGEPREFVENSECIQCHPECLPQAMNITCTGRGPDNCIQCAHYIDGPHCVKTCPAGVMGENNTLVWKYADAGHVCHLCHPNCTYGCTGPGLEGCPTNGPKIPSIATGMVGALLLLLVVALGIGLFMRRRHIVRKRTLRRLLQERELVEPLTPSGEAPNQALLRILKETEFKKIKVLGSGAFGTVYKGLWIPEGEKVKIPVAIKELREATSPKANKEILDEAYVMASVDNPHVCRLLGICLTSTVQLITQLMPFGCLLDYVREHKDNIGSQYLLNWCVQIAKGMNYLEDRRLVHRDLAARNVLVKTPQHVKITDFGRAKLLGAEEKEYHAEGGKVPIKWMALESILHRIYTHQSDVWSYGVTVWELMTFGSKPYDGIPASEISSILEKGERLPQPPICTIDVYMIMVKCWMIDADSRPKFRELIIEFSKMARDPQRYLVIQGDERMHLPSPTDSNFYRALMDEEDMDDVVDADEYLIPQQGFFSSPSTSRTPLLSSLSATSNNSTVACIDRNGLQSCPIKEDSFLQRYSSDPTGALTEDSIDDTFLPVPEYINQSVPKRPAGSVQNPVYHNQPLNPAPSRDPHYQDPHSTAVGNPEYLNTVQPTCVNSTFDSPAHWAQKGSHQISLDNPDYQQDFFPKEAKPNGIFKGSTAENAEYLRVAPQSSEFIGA
The test system is the same in assay [7]. As to conditions: at 1 µM.
Assay [8] deals with Epidermal growth factor receptor (Homo sapiens), P00533 [L861Q]. The conditions noted are these: at 0.1 µM.
Assay [9] shares this test system. As to conditions: at 1 µM.
In assay [10] the test system is Epidermal growth factor receptor (Homo sapiens), P00533 [T790M]. As to conditions: at 0.1 µM.
For assay [11] the test system is unchanged. The conditions noted are these: at 1 µM.
For assay [12], the system named is Epidermal growth factor receptor (Homo sapiens), P00533 [L858R,T790M]. As to conditions: at 0.1 µM.
Chain of Epidermal growth factor receptor (Homo sapiens), P00533 [L858R,T790M] (P00533 whole entry T790M/L858R, looked up): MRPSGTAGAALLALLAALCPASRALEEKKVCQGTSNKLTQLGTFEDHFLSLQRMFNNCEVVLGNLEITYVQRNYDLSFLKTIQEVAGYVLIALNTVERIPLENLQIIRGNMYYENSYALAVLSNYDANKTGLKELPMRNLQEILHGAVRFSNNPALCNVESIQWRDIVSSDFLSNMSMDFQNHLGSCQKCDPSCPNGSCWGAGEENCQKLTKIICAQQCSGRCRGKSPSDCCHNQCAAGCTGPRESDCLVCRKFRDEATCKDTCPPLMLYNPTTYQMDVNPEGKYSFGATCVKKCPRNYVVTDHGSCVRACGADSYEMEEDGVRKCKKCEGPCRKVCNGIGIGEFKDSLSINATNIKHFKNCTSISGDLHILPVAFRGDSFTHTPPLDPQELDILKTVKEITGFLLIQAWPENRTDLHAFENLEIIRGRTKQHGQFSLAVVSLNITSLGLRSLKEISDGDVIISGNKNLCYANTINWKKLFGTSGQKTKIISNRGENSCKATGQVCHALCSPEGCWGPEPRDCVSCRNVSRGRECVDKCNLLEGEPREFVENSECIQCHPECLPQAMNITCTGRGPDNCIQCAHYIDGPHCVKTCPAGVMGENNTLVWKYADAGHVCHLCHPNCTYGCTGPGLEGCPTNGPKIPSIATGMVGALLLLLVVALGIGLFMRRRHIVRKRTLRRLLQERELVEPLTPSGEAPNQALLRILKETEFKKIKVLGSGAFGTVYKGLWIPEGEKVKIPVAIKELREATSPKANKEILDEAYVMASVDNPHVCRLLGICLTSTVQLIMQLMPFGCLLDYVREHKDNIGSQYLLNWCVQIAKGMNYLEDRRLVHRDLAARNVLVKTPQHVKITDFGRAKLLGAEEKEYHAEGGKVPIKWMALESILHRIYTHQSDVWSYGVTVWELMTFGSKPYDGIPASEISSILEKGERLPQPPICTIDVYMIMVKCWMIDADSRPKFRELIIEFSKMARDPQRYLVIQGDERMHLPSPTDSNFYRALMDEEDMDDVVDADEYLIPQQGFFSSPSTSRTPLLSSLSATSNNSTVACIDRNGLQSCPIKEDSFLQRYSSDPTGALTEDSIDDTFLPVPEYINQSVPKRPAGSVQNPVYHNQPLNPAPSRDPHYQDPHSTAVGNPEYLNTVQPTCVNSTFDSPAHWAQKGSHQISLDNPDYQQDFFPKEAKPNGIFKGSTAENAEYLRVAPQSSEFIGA
Assay [13] shares this test system. As to conditions: at 1 µM.
Assay [14] concerns the target Ephrin type-A receptor 2 (Homo sapiens) (UniProt P29317). The conditions noted are these: at 0.1 µM.
The target is the same in assay [15]. The conditions noted are these: at 1 µM.
Assay [16] deals with T2, Ephrin type-A receptor 3 (Homo sapiens) (UniProt P29320).
T2 sequence (whole entry): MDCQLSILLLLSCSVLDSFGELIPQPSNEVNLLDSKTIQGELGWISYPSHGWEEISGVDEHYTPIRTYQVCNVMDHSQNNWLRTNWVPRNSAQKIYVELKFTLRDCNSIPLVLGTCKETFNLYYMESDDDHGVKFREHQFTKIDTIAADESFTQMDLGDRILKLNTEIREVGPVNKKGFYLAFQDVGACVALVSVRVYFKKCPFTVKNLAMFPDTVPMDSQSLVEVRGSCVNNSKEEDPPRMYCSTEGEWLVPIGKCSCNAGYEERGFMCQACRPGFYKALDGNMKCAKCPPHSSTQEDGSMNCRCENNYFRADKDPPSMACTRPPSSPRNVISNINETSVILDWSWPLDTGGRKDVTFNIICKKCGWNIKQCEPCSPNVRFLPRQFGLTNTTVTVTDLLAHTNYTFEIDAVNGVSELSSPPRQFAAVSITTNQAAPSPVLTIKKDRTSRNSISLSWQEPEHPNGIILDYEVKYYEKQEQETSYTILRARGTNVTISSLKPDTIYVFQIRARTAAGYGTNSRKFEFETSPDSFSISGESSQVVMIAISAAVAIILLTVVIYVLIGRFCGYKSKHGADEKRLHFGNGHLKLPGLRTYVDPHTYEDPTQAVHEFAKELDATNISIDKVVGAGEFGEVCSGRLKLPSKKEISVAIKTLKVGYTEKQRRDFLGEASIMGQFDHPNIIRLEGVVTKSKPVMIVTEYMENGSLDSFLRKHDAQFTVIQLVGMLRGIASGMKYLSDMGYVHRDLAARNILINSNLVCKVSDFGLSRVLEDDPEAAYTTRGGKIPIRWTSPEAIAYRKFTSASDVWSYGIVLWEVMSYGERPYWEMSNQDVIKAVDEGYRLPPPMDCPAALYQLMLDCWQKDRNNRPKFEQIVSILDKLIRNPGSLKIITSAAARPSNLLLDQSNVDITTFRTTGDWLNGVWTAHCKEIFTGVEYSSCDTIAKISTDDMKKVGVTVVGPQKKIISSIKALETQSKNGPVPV
As to conditions: at 0.1 µM.

The target of assay [17] is T2, Ephrin type-A receptor 3 (Homo sapiens). As to conditions: at 1 µM.
Assay [18] addresses Ephrin type-A receptor 4 (Homo sapiens) (UniProt P54764). As to conditions: at 0.1 µM.
The target is the same in assay [19]. As to conditions: at 1 µM.
The target in assay [20] is T3, Ephrin type-B receptor 2 (Homo sapiens) (UniProt P29323).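 Also: reported as mean inhibition of EPHB2, from the GSK PKIS dataset.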
T3 sequence (whole entry): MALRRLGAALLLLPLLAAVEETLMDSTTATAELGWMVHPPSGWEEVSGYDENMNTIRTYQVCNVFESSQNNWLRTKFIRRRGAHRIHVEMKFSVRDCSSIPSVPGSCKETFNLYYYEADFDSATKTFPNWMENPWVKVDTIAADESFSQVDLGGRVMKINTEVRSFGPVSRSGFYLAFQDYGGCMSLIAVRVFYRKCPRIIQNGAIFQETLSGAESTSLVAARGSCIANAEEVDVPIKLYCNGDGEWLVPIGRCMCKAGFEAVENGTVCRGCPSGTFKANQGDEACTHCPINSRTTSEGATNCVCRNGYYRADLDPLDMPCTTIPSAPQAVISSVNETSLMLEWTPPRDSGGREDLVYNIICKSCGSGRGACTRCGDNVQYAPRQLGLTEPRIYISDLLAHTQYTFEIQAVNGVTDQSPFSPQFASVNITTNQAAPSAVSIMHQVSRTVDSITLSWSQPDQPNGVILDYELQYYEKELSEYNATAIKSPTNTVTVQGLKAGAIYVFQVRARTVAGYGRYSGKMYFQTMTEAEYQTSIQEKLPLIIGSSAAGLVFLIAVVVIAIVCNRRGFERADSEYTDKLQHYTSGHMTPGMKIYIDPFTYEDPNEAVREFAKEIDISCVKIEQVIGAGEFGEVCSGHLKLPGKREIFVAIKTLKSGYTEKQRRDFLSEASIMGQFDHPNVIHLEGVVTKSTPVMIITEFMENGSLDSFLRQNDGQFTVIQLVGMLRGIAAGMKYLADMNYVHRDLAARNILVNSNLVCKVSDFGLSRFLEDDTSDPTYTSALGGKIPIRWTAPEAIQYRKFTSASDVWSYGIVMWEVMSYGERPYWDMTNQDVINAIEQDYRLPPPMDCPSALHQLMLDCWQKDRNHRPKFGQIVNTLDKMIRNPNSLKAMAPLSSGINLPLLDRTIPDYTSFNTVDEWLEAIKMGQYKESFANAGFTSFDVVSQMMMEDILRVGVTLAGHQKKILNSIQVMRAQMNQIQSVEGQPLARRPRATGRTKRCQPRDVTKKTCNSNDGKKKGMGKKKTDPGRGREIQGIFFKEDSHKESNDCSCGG
The conditions noted are these: at 0.1 µM.

Chain of Ephrin type-A receptor 4 (Homo sapiens) (P54764 whole entry): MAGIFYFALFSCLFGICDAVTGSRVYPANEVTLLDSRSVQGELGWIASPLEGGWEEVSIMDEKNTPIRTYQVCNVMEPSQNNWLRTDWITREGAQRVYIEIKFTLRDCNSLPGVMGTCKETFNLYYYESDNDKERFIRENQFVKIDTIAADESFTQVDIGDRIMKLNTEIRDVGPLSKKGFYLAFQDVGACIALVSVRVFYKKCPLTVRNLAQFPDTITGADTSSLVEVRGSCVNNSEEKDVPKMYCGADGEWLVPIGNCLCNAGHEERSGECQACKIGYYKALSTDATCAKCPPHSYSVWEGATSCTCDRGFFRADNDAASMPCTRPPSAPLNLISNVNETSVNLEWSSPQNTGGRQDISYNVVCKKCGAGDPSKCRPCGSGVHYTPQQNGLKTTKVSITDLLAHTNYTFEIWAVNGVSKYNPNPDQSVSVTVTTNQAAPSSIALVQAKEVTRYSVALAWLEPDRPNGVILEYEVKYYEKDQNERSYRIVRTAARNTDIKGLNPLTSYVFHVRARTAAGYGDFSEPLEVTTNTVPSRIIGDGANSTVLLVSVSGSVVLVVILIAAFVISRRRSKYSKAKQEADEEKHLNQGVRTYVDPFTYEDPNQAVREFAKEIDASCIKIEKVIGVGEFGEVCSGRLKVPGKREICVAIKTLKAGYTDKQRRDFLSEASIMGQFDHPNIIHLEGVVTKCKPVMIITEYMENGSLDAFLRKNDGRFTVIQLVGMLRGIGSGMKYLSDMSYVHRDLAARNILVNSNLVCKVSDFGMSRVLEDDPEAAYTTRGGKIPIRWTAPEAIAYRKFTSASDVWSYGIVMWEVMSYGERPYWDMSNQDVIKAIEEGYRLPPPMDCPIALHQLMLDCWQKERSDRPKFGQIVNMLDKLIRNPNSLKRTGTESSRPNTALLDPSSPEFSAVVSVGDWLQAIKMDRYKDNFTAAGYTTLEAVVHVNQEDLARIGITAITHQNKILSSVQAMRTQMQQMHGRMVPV
Chain of Ephrin type-A receptor 2 (Homo sapiens) (P29317 whole entry): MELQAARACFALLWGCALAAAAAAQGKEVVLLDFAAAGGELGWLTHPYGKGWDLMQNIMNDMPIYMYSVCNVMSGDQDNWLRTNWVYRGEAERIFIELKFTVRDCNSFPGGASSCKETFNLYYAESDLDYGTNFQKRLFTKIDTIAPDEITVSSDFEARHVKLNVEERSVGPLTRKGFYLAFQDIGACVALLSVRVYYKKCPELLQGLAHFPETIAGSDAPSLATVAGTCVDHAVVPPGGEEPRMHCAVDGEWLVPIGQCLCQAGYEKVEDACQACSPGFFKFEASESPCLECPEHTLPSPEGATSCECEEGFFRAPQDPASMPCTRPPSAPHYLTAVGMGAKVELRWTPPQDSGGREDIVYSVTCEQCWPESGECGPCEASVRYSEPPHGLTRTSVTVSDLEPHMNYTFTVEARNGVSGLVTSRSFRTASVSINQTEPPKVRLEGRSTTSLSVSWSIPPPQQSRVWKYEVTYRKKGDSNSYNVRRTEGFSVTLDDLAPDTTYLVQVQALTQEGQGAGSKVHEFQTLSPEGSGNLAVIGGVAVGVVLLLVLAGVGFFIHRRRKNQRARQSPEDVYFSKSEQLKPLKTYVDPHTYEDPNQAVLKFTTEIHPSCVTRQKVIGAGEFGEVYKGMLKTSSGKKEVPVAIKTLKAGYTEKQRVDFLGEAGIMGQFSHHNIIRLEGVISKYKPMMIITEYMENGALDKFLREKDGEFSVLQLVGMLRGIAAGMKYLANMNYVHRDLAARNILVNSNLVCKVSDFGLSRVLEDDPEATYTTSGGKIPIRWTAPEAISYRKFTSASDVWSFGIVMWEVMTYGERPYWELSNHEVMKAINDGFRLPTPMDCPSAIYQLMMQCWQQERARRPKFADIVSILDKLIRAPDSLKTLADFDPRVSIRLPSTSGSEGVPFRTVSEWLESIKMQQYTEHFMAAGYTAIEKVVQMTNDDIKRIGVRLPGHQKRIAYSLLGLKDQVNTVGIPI
Chain of Tyrosine-protein kinase CSK (Homo sapiens) (P41240 2-450 limits assumed): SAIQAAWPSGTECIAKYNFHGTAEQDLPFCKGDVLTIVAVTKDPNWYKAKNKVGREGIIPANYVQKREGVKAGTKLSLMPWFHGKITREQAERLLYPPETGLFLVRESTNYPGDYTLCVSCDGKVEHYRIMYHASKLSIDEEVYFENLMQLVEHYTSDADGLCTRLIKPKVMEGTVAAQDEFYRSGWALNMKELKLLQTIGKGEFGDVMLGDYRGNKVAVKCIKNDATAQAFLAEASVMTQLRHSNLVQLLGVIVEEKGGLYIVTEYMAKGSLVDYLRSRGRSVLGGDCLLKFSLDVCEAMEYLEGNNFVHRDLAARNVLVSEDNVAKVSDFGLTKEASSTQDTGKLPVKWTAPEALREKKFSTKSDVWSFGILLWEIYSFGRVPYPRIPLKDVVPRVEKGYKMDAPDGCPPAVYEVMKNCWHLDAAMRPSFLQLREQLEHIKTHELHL

Turning to `CC1=C(C(=O)Nc2cc(Cl)c3[nH]ncc3c2)C(c2ccc(C(F)(F)F)cc2)CC(=O)N1` (stereo not given), the inhibition in [1] is 2.47%; in [2], 1.75%; in [3] it was 1.35%; in [4] it was -1.31%; in [5] it was 5.03%; in assay [6] it was 2.16%. The inhibition amounted to 7.45% in [7]; 2.03% in assay [8]; 2.45% in assay [9]; 1.57% in assay [10]; 4.57% in assay [11]; 1.19% in assay [12]. Also, the inhibition is 1.94% in [13]; -2.83% in [14]; -2.1% in assay [15]; 2.24% in assay [16]; 2.48% in assay [17]; 8.02% in assay [18]. Besides, the inhibition was found to be 6.71% in [19] and 1.63% in assay [20].

Take `Nc1ncc(-c2cccc(S(N)(=O)=O)c2)c2scc(-c3ccc(F)c(Cl)c3)c12`: the inhibition was 73.3% in assay [1]; 2.61% in assay [2]; 11.2% in assay [3]; 0.5% in assay [4]; 14.2% in assay [5]; 5.06% in assay [6]. The inhibition is 23.1% in assay [7]; 5.17% in assay [8]; 10.2% in assay [9]; 3.18% in assay [10]; 5.52% in assay [11]; 1.23% in assay [12]. For the same compound, the inhibition in assay [13] was determined as 3.47%; in assay [14], 41%; in assay [15], 89.7%; in [16] it was 27.4%; in assay [17], 68.6%; in [18], 54.9%. Besides, the inhibition in assay [19] was 92%; in assay [20], 67.8%.

For the compound `[O-][S+]1CCN(Cc2ccc(-c3ccc4ncnc(Nc5ccc(OCc6cccc(F)c6)c(Cl)c5)c4c3)o2)CC1`, the inhibition in assay [1] was found to be 5.15%; in [2], 2.52%; in [3], 2.37%; in assay [4], 81.3%; in assay [5], 83.5%; in assay [6], 88.1%. The inhibition in assay [7] was 99.1%; in assay [8] it was 77.5%; in [9], 95.7%; in assay [10] it was 7.36%; in assay [11], 22%; in assay [12] it was 1.22%. In addition, the inhibition in assay [13] was determined as 5.52%; in assay [14], 1.19%; in [15], 0.52%; in [16], 5.19%; in assay [17], 2.42%; in [18] it was 7.3%. Also, the inhibition in assay [19] was 11.6%; in [20], 9.52%.

Consider `CCn1cc(-c2ccnc3[nH]ccc23)c(-c2cccc(NC(=O)Nc3ccc(OCc4ccccc4)cc3)c2)n1`, for which the inhibition was 2.9% in [1]; 2.59% in assay [2]; 21% in assay [3]; -1.36% in [4]; 2.86% in assay [5]; -3.83% in assay [6]. Further, the inhibition in assay [7] is -3.23%; in assay [8], -1.65%; in [9] it was 2.37%; in [10] it was -1.87%; in [11], -1.25%; in assay [12], 0.93%. For the same compound, the inhibition is -1.31% in assay [13]; 1.83% in assay [14]; 0.05% in assay [15]; 0.1% in assay [16]; 1.02% in assay [17]; 0.23% in assay [18]. Besides, the inhibition in [19] is 3.4%; in [20], -2.33%.

With `COc1ccc(CNC(=O)c2ccc(-c3cc(-c4nnc(C)o4)ccc3C)cc2)cc1`, the inhibition in [1] worked out at 6.32%; in assay [2], 4.36%; in [3] it was 4.67%; in [4], 2.84%; in assay [5] it was 4.15%; in assay [6], 0.12%. Moreover, the inhibition is 8.38% in assay [7]; 1.79% in assay [8]; 7.03% in assay [9]; 1.31% in assay [10]; 5.47% in assay [11]; 3.26% in [12]. The inhibition in [13] turned out to be 3.61%; in assay [14], 2.44%; in assay [15], 2.41%; in assay [16], 1.41%; in assay [17], 4.21%; in assay [18] it was 5.67%. For the same compound, the inhibition is 15.7% in [19] and 7.58% in assay [20].

Take `CCOc1ccc2c(-c3ccnc(Nc4cccc(C(F)(F)F)c4)n3)cnn2n1`: the inhibition in [1] turned out to be 1.6%; in assay [2], 4.46%; in assay [3], 6.02%; in assay [4], 0.09%; in assay [5], 1.97%; in assay [6], 0.87%. The inhibition was -1.72% in [7]; 1.44% in assay [8]; -0.42% in assay [9]; -0.02% in [10]; -0.36% in assay [11]; 0.8% in assay [12]. For the same compound, the inhibition worked out at 0.09% in assay [13]; 1.2% in assay [14]; 0.67% in assay [15]; 1.59% in [16]; 5.76% in [17]; 6.67% in assay [18]. Moreover, the inhibition in assay [19] is 9.91%; in assay [20], 7.74%.

By inhibition is commonly meant the drop in the measured response relative to a control, in per cent.
